Structures are written as SMILES. Inconclusive results are not listed. Entries that show only a call come without a potency. A number with no mark means an inactive call. The source made the active and inactive calls. Calls come from the whole dose curve. Positions of bridges follow the written chain, without caps; N, C: chain ends. Non-standard residues stand in square brackets, D forms with d. Residues, ends and D or L forms follow the SMILES beside them. hArg = N=C(N)NCCCC[C@H](N)C(=O)O; Mpa = O=C(O)CCS

The assay deals with Progesterone receptor (Homo sapiens) (UniProt P06401). Description: qHTS assay to identify small molecule agonists of the progesterone receptor (PR) signaling pathway (AID 1346784). Note: nearly all actives have a fitted effect of over 30% in size. The following applies: PR-UAS-bla HEK293T, beta-lactamase FRET ratio, 16 h; series mostly up to 92.4 µM. An excerpt: U.S. Tox21 Program National Center for Advancing Translational Sciences [NCATS] NIH Chemical Genomics Center [NCGC] U.S. Environmental Protection Agency [EPA] National Institutes of Environmental Health Sciences [NIEHS] National Toxicology Program [NTP] U.S. Food and Drug Administration [FDA] […] Endocrine disrupting chemicals (EDCs) and their interactions with steroid hormone receptors like PR causes disruption of normal endocrine function. To identify the compounds that activate PR signaling, a PR-UAS-bla GripTite cell line i.e. PR-UAS-bla HEK 293T (Invitrogen, Carlsbad, CA, USA) containing a beta-lactamase reporter gene under the control of an Upstream Activator Sequence (UAS) was used to screen Tox21 10K compound library.
Progesterone receptor (Homo sapiens), sequence (P06401 whole entry, looked up): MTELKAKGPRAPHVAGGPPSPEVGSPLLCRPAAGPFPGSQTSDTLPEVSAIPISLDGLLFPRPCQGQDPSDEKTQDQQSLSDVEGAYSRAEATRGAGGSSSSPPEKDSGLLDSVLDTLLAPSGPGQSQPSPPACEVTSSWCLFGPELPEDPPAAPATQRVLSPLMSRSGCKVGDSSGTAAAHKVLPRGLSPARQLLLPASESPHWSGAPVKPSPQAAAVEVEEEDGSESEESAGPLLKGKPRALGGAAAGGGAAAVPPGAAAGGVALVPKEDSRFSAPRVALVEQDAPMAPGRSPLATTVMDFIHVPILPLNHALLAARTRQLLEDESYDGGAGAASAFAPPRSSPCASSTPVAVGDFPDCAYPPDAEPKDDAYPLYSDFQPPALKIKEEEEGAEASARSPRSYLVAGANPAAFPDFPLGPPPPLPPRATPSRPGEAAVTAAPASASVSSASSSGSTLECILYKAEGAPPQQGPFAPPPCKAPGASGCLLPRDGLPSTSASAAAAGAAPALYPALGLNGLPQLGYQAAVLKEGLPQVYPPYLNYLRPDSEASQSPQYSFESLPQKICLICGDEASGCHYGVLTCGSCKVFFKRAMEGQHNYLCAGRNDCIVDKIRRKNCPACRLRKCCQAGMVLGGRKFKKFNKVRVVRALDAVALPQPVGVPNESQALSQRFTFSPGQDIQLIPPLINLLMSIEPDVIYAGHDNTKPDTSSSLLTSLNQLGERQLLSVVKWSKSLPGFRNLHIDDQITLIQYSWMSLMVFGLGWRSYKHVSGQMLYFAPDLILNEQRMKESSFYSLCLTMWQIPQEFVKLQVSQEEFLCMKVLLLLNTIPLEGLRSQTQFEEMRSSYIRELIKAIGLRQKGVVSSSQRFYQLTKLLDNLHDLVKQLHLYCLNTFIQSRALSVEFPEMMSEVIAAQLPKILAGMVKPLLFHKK
Tox21 Assay Protocol Summary: PR-UAS-bla HEK 293T cells were dispensed at 3,000 cells/5 uL of assay medium containing 2% charcoal stripped FBS per well into black wall/clear-bottom 1536-well plates using a Multidrop Combi (ThermoFisher Scientific, Waltham, MA) dispenser. After the assay plates were incubated at a 37C and 5% CO2 for 6hr, 23 nL of compounds dissolved in DMSO, positive controls or DMSO only was transferred to the assay plate by a Pintool station (Kalypsys, San Diego, CA). The plates were incubated at 37C and 5% CO2 for 16hr. Then 1 uL of LiveBLAzer B/G FRET substrate was added using a BioRAPTR FRD (Flying Reagent Dispenser, Aurora Discovery, San Diego, CA). After the plates were incubated at room temperature for 2 hours, fluorescence intensity was measured by an Envision plate reader (PerkinElmer, Shelton, CT).
(In general: qHTS replaces the single test concentration by a dilution series.)
With `COS(=O)(=O)O`, the Potency result is “inactive”.
Consider `CCC(C)OC(C)CC` (stereo not given), for which the Potency entry is “inactive”.
Take `CCC(C(=O)OCCN1CCOC(c2ccccc2)C1C)c1ccccc1` (stereo not given): the Potency entry was “inactive”.
In the case of `N[C@@H](CSCCCO)C(=O)O`, the activation was -0.517% [at 19 µM].
Take `NCC1(Cc2noc(=O)[nH]2)CCCCC1`: the Potency result was “inactive”.
Take `C[C@H]1[C@@H](c2ccccc2)NC(=O)N1C`: the Potency entry was “inactive”.
Same read-out and setting: as for `CCOc1ccccc1OCC1CNCCO1` (stereo not given), the entry is “inactive”.
In the case of `CCCCCCCCCOC(=O)CCCCC(=O)OCCCCCCC`, the Potency result is “inactive”.
As to `CC1OCCC1=O` (stereo not given), the Potency entry was “inactive”.
With `C=CC(=O)OCC1CCCO1` (stereo not given), the Potency entry was “inactive”.
On the same count and under the same terms, as for `NC(=O)[C@@H]1CSSCCC(=O)N[C@@H](CCCCN=C(N)N)C(=O)NCC(=O)N[C@@H](CC(=O)O)C(=O)N[C@@H](Cc2c[nH]c3ccccc23)C(=O)N2CCC[C@H]2C(=O)N1` ([Mpa][hArg]GDWPC-NH2; disulfide 1-7), the entry is “inactive”; as for `CO[C@@]1(NC(=O)Cc2cccs2)C(=O)N2C(C(=O)O)=C(COC(N)=O)CS[C@@H]21`, “inactive”.
Consider `N[C@@H](Cc1ccc(O)cc1)C(=O)O`, for which the activation was -2.73% [at 8.39 µM].
Still for that read-out and setting: as for `CCn1cc(C(=O)O)c(=O)c2cnc(N3CCCC3)nc21`, the figure is 0.947% [at 8.39 µM].
As to `CCCCCCCCCCCCCCC(=O)NC(CO)CCCCCCCCCCCCCC` (stereo not given), the Potency result is “inactive”.
`O=C(CCCl)NCCc1ccccc1`: the Potency entry was “inactive”.
The same measure, in the same setting: as for `CC/C=C\CCOC(=O)c1ccccc1O`, the entry is “inactive”; as for `C=CCCCCCCCC`, “inactive”; as for `CC1c2ccccc2CN1NC(=O)c1ccc(Cl)c(S(N)(=O)=O)c1` (stereo not given), “inactive”.
The same measure, in the same setting: as for `CC(C)NC(=O)c1ccc(C=O)cc1`, the entry is “inactive”; as for `CC(O)COC(C)(C)C` (stereo not given), “inactive”; as for `CCCCC1CCC(O)CC1` (stereo not given), “inactive”.
Still for that read-out and setting: as for `CC(=O)OCC(=O)Nc1cc(C#N)cc(NC(=O)COC(C)=O)c1Cl`, the entry is “inactive”; as for `Cc1cccc(Cl)c1`, “inactive”; as for `CSc1cnccn1`, “inactive”.
Turning to `COc1cc2c(cc1OC)C(=O)C(CC1CCN(Cc3ccccc3)CC1)C2` (stereo not given), the Potency result was “inactive”.
Still for that read-out and setting: as for `CO[Si](CCCn1c(=O)n(CCC[Si](OC)(OC)OC)c(=O)n(CCC[Si](OC)(OC)OC)c1=O)(OC)OC`, the entry is “inactive”; as for `CC(=O)CCc1ccc(OC(C)=O)cc1`, “inactive”; as for `CC(=O)O[C@@H]1CC2CCC1(C)C2(C)C` (stereo not given in full), “inactive”.
In the case of `c1ccc(-c2nn[nH]n2)cc1`, the Potency result was “inactive”.
The same measure, in the same setting: as for `OCC1(CO)COCOC1`, the entry is “inactive”.
Same read-out and setting: as for `CCCCOCCOC(=O)COc1ccc(Cl)cc1Cl`, the entry is “inactive”; as for `CC1=C(C(=O)O)N2C(=O)[C@@H](NC(=O)[C@H](N)c3ccccc3)[C@H]2SC1`, “inactive”.
Still for that read-out and setting: as for `O=C(O)CNC(=O)CNC(=O)CNC(=O)CSC(=O)c1ccccc1`, the entry is “inactive”; as for `CCCC(CC)c1ccccc1` (stereo not given), “inactive”.
On to `CCN(CC)CCN`, for which the Potency entry is “inactive”.
Consider `O=[N+]([O-])c1c(Cl)cc(Cl)cc1Cl`, for which the Potency entry is “inactive”.
On to `CC(=O)CC(=O)OC(C)(C)C`, for which the Potency entry is “inactive”.
The same measure, in the same setting: as for `Nc1nnnn1-c1ccccc1`, the entry is “inactive”; as for `O=C1NC(c2ccccc2)(c2ccccc2)C(=O)N1COP(=O)(O)O`, “inactive”.

These data come from PubChem BioAssay (Tox21).
